Reference: the supplement of paper PMC10849652
About 7,900 targets were measured; listed, in parts, are those with a hit and a random draw of the rest. About 0.6% of all pairs of compound and target were hits.

What was measured:
Assay in all cases: log2 fold change, soluble protein after heating vs DMSO (PISA); higher = thermal stabilisation; K562 cells, 10 uM, 30 min; active = over 0.2 and 3.5 SD of the protein, either way, in both replicates (recomputed)
[1] = compound: CN1CCN(CCOc2cc(OC3CCOCC3)c3c(Nc4c(Cl)ccc5c4OCO5)ncnc3c2)CC1 [saracatinib]
In short: (§1)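 Quantification of soluble protein used TMTpro 16plex LC-MS/MS, with channel sums equalised. Samples were the supernatant after 21,000xg for 90 min of pooled aliquots from K562 cells (2×10^6 cells/mL) treated with 10 μM compound for 30 min, heated for 3 min over 48°C-58°C, and extracted in PBS with 0.5% NP-40 at 4°C. Values, from duplicates, describe thermal stability against control samples on a log2 fold-change scale.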

[2] = compound: CN1CCN(c2nc(C3=C(c4c[nH]c5ccccc45)C(=O)NC3=O)c3ccccc3n2)CC1 [sotrastaurin]
In short: as §1

[3] = compound: CN1CC[C@H](c2c(O)cc(O)c3c(=O)cc(-c4ccccc4Cl)oc23)[C@H](O)C1 [alvocidib]
In short: as §1

[4] = compound: CN1CCc2c(c3ccccc3n2Cc2ccc(C(=O)NO)cc2)C1 [Tubastatin A]
In short: as §1

[5] = compound: CNC(=O)C1=CC=CC=C1NC2=NC(=NC=C2Cl)NC3=C(C=C(C=C3)N4CCOCC4)OC
In short: as §1

[6] = compound: CNC(=O)c1ccc(Nc2ncc(C(F)(F)F)c(NCc3nccnc3N(C)S(C)(=O)=O)n2)cc1 [defactinib]
In short: as §1

[7] = compound: CNCc1ccc(-c2[nH]c3cc(F)cc4c3c2CCNC4=O)cc1 [rucaparib]
In short: as §1

[8] = compound: CNc1nc(-c2ccc3c(N)n[nH]c3c2)cc(N2C[C@@H](C(=O)NC3CCCCC3)CC[C@H]2C)n1
In short: as §1

[9] = compound: COC(=O)N[C@@H](C)CNc1nccc(-c2cn(C(C)C)nc2-c2cc(Cl)cc(NS(C)(=O)=O)c2F)n1 [encorafenib]
In short: as §1

[10] = compound: COC(=O)[C@H](CCSC)NC(=O)C1=C(C=C(C=C1)NC[C@H](CS)N)C2=CC=CC=C2
In short: as §1

Measured: log2 fold change

IMMT isoform 2 (UniProt Q16891)
inactive: [1] -0.069 | [2] -0.036 | [3] -0.071 | [4] -0.076 | [5] 0.131 | [6] 0.029 | [7] 0.023 | [8] -0.111 | [9] 0.017 | [10] 0.067

LMF2 (UniProt Q9BU23)
UniProt Q9BU23, sequence (Q9BU23 whole entry, looked up): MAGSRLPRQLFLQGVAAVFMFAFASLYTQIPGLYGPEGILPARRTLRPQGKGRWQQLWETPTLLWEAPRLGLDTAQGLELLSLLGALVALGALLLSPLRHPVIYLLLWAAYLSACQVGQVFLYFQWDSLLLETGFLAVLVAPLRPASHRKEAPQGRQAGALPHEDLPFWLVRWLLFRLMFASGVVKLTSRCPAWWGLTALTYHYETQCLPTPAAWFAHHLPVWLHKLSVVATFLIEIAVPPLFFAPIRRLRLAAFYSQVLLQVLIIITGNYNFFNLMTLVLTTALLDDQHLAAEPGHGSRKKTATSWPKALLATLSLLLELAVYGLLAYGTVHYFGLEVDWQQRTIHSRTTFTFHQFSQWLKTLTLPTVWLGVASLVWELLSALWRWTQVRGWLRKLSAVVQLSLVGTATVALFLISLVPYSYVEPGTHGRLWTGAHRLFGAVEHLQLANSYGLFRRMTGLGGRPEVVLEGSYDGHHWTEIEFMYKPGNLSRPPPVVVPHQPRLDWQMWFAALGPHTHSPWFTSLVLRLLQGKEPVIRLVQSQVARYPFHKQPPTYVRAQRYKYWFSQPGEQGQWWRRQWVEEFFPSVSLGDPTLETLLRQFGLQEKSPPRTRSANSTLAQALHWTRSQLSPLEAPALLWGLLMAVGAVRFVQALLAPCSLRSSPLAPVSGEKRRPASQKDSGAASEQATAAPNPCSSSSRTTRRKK
inactive: [1] 0.006 | [2] -0.043 | [3] 0.035 | [4] 0.048 | [5] 0.007 | [6] 0 | [7] 0.082 | [8] -0.02 | [9] 0.052 | [10] -0.04

LMBRD2 (UniProt Q68DH5)
inactive: [1] 0.04 | [2] 0.02 | [3] -0.041 | [4] -0.032 | [5] -0.014 | [6] -0.01 | [7] 0.003 | [8] -0.037 | [9] 0.021 | [10] -0.021

ILF2 (UniProt Q12905)
UniProt Q12905, sequence (Q12905 whole entry, looked up): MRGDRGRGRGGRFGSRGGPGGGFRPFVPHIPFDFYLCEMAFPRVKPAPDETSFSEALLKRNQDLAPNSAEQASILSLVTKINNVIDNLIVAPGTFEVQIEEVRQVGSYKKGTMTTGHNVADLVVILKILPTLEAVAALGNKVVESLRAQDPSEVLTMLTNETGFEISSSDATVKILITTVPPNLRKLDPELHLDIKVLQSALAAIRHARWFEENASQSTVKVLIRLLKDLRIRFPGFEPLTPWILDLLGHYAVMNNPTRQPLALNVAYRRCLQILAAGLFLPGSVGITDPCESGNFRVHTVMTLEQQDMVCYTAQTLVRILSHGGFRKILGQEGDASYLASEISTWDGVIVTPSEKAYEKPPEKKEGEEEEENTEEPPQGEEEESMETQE
inactive: [1] 0.039 | [2] 0.041 | [3] 0.325 | [4] -0.058 | [5] 0.015 | [7] 0.19 | [8] 0.04 | [9] 0.028 | [10] 0.012
active: [6] 0.491

KIF2C (UniProt Q99661)
inactive: [1] 0.003 | [2] -0.048 | [3] -0.019 | [4] 0.024 | [5] -0.017 | [6] -0.051 | [7] 0.019 | [8] 0.064 | [9] 0.142 | [10] -0.092

MIEF1 (UniProt L0R8F8)
inactive: [1] -0.068 | [2] -0.008 | [3] 0.009 | [4] 0.041 | [5] 0.008 | [6] -0.003 | [7] 0.024 | [8] -0.074 | [9] 0.008 | [10] 0.015

MAN2B2 (UniProt Q9Y2E5)
inactive: [1] -0.015 | [2] -0.018 | [4] 0.105 | [5] 0.035 | [6] -0.009 | [7] -0.158 | [8] 0.007 | [9] 0.044 | [10] -0.04

MFAP3 (UniProt P55082)
UniProt P55082, sequence (P55082 whole entry, looked up): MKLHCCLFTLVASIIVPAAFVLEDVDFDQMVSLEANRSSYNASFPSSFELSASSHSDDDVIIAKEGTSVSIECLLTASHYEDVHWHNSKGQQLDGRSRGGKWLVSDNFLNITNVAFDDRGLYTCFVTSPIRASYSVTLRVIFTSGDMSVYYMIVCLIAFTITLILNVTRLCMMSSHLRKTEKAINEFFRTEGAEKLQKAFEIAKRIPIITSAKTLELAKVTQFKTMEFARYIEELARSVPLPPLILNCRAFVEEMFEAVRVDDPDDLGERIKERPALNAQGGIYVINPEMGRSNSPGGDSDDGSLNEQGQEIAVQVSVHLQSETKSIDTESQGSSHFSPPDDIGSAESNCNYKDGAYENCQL
inactive: [1] 0.088 | [2] 0.019 | [4] 0.068 | [6] 0.306 | [8] 0.002 | [10] -0.189

KIAA1324L (UniProt A8MWY0)
inactive: [1] 0.018 | [2] 0.014 | [3] -0.056 | [4] -0.017 | [5] -0.014 | [6] 0.033 | [7] -0.021 | [8] 0.023 | [9] 0.015 | [10] 0.006

MFSD12 isoform 3 (UniProt Q6NUT3)
inactive: [1] -0.154 | [2] -0.172 | [3] -0.04 | [4] 0.031 | [5] 0.042 | [7] -0.14 | [8] -0.144 | [9] 0.196

LEMD3 (UniProt Q9Y2U8)
inactive: [1] -0.014 | [2] 0.013 | [3] -0.057 | [4] 0.062 | [5] 0.068 | [6] -0.111 | [7] 0.027 | [8] 0.039 | [9] 0.026 | [10] -0.075

IP6K1 (UniProt Q92551)
inactive: [1] -0.174 | [2] -0.113 | [3] -0.074 | [4] -0.06 | [5] 0.331 | [7] -0.045 | [8] 0.119 | [9] 0.094

IGFBP3 isoform 2 (UniProt P17936)
inactive: [1] -0.092 | [2] 0.245 | [3] 0.251 | [4] 0.001 | [6] 0.17 | [8] -0.08 | [10] 0.045

ITM2C (UniProt Q9NQX7)
UniProt Q9NQX7, sequence (Q9NQX7 whole entry, looked up): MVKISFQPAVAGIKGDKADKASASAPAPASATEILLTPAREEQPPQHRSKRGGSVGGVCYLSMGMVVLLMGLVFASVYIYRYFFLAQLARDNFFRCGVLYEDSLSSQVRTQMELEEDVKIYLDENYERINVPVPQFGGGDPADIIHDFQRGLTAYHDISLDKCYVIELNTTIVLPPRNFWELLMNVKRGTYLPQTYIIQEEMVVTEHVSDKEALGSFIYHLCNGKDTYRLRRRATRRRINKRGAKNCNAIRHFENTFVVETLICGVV
inactive: [1] -0.007 | [2] -0.072 | [3] 0.034 | [5] 0 | [6] 0.039 | [8] -0.003 | [10] -0.045

KIFBP (UniProt Q96EK5)
inactive: [1] -0.039 | [2] 0.029 | [3] -0.021 | [4] -0.01 | [5] 0.02 | [6] -0.092 | [7] 0.045 | [8] -0.019 | [9] 0.049 | [10] -0.134

MASTL (UniProt Q96GX5)
UniProt Q96GX5, sequence (Q96GX5 whole entry, looked up): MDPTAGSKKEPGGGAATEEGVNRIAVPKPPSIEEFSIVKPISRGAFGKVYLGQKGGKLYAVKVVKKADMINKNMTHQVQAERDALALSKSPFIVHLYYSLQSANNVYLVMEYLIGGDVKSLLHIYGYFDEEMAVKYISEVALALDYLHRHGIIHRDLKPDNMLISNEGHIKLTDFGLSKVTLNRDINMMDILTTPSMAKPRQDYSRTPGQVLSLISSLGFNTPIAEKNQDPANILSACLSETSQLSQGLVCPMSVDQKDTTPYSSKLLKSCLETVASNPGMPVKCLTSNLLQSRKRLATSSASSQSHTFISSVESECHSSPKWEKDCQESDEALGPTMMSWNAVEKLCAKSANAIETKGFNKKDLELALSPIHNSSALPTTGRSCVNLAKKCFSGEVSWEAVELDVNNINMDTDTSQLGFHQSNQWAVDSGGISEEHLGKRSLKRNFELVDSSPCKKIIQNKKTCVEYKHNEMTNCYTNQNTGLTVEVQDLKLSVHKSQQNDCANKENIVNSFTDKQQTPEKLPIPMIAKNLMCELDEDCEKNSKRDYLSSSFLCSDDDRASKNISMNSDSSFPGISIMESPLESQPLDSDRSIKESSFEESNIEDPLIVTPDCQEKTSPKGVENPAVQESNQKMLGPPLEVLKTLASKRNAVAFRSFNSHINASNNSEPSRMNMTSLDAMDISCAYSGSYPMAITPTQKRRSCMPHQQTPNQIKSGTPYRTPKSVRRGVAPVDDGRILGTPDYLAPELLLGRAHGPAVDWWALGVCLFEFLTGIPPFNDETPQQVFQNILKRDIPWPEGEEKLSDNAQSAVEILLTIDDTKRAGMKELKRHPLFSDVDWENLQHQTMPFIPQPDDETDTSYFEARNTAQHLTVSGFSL
inactive: [1] 0.107 | [2] -0.12 | [3] -0.061 | [5] 0.054 | [6] 0.037 | [7] -0.17 | [8] -0.055 | [9] 0.083 | [10] 0.079

MFSD11 (UniProt O43934)
inactive: [1] 0.092 | [2] 0.085 | [3] -0.029 | [4] 0.005 | [6] -0.033 | [7] -0.002 | [8] -0.127 | [9] -0.047 | [10] -0.015

MFSD8 (UniProt Q8NHS3)
inactive: [1] 0.078 | [3] -0.044 | [4] 0.023 | [5] -0.003 | [6] -0.008 | [7] 0.039 | [8] -0.053 | [9] 0.012 | [10] 0.003

KXD1 (UniProt Q9BQD3)
UniProt Q9BQD3, sequence (Q9BQD3 whole entry, looked up): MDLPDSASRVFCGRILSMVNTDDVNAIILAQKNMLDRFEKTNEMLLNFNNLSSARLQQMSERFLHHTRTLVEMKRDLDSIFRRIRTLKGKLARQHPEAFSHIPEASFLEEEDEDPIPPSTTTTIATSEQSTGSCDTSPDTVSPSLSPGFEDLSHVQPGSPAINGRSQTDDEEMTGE
inactive: [1] -0.097 | [3] -0.105 | [4] -0.01 | [5] 0.008 | [6] -0.03 | [7] -0.051 | [8] -0.07 | [9] 0.018 | [10] 0.017

IRF3 (UniProt Q14653)
UniProt Q14653, sequence (Q14653 whole entry, looked up): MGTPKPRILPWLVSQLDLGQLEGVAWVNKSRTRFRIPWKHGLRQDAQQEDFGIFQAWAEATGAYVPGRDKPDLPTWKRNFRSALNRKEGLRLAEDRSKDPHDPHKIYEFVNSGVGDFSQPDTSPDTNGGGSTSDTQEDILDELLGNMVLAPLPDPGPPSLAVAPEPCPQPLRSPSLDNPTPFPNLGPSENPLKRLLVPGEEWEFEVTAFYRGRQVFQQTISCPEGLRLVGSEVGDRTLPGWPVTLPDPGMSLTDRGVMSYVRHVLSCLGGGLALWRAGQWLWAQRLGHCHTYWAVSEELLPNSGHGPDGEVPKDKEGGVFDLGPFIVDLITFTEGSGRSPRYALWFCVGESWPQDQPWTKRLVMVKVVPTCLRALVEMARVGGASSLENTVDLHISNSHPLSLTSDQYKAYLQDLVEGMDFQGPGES
inactive: [1] 0.061 | [2] -0.043 | [3] -0.07 | [4] 0 | [5] 0.006 | [6] -0.062 | [7] -0.057 | [8] -0.01 | [9] 0.014 | [10] -0.014

MELK (UniProt Q14680)
inactive: [1] -0.005 | [2] 0.166 | [3] 0.011 | [4] 0.074 | [5] -0.347 | [7] 0.125 | [8] 0.196 | [9] 0.06

JAK3 (UniProt P52333)
inactive: [1] -0.03 | [2] -0.042 | [3] 0.004 | [4] -0.016 | [5] 0.116 | [6] 0.003 | [8] -0.158 | [10] -0.056

LSR isoform 3 (UniProt Q86X29)
UniProt Q86X29, sequence (Q86X29 whole entry, looked up): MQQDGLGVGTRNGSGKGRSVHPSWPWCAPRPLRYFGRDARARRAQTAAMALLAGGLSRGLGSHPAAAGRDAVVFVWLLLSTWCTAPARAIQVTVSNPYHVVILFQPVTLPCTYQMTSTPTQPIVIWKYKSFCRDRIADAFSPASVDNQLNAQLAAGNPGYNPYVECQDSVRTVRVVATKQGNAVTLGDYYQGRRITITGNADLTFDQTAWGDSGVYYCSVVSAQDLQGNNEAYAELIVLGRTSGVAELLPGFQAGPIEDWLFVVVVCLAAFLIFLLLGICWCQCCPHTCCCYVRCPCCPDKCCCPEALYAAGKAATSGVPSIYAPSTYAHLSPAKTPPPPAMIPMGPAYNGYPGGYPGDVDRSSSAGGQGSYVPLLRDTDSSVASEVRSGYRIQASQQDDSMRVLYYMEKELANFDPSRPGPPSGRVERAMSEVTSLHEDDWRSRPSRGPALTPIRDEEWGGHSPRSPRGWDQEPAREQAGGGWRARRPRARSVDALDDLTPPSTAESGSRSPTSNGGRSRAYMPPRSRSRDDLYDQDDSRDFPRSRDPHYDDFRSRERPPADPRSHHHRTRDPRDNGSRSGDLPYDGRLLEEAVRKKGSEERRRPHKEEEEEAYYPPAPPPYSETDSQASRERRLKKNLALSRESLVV
inactive: [1] -0.207 | [2] 0.176 | [3] 0.088 | [4] 0.084 | [8] 0.114

KCNK5 (UniProt O95279)
active: [8] -1.08
inactive: [1] -0.444 | [2] -0.047 | [3] -0.239 | [5] -0.05 | [7] 0.05 | [9] 0.017

LRBA, A0A494BZW2
inactive: [1] -0.005 | [2] 0.065 | [3] 0.015 | [4] -0.42 | [5] -0.368 | [7] -0.055 | [8] -0.008 | [9] 0.041

KTN1 (UniProt Q86UP2)
inactive: [1] 0.001 | [2] -0.07 | [3] 0.109 | [4] 0.032 | [5] -0.12 | [6] 0.109 | [7] 0.155 | [8] -0.079 | [9] 0.137 | [10] -0.053

KIF1B isoform 4 (UniProt O60333)
inactive: [1] -0.033 | [2] -0.014 | [3] -0.018 | [4] 0.025 | [5] 0.016 | [6] -0.004 | [7] -0.006 | [8] -0.097 | [9] 0.023 | [10] -0.016

LRBA (UniProt P50851)
inactive: [1] 0.039 | [2] -0.031 | [3] -0.054 | [4] 0.014 | [5] -0.012 | [6] -0.015 | [7] -0.01 | [8] -0.023 | [9] 0.018 | [10] -0.002

INTS5 (UniProt Q6P9B9)
inactive: [1] -0.051 | [2] -0.06 | [4] -0.133 | [5] -0.086 | [6] -0.058 | [8] 0.044 | [10] 0

MAGED1 isoform 2 (UniProt Q9Y5V3)
UniProt Q9Y5V3, sequence (Q9Y5V3 whole entry, looked up): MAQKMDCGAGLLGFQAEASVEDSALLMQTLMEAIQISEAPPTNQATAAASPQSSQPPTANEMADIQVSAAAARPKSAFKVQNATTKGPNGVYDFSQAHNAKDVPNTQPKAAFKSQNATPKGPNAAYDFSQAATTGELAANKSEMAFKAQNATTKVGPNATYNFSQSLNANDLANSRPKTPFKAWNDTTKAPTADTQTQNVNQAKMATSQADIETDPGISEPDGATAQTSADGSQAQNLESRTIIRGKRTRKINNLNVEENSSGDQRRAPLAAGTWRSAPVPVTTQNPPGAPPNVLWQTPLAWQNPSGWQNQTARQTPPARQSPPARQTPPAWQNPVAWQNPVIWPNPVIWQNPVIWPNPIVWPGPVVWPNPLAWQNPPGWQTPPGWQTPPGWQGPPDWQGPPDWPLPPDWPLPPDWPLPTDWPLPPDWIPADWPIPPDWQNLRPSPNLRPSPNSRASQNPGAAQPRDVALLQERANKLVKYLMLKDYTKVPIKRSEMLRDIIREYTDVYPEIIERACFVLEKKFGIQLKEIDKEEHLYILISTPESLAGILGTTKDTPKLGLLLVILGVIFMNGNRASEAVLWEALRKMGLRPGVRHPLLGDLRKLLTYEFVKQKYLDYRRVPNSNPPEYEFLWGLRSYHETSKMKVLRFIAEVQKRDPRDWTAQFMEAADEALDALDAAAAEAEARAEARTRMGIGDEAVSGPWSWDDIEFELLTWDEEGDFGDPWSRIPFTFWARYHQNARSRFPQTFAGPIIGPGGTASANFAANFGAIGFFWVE
inactive: [1] -0.073 | [2] -0.196 | [3] 0.002 | [5] 0.015 | [6] 0.036 | [8] 0.117 | [10] 0.197

MAPK14 (UniProt Q16539)
UniProt Q16539, sequence (Q16539 whole entry, looked up): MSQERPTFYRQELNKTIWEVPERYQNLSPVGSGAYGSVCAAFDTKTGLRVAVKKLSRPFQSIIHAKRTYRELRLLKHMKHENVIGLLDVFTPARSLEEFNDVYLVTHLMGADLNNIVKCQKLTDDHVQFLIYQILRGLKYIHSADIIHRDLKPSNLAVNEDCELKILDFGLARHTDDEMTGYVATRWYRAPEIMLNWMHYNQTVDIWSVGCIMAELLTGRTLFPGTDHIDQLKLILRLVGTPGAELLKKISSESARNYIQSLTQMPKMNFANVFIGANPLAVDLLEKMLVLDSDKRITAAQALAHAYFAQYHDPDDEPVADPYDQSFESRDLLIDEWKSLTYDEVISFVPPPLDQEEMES
inactive: [1] 0.261 | [2] 0.001 | [3] 0.014 | [4] 0.074 | [5] 0.546 | [6] -0.137 | [7] -0.02 | [8] -0.03 | [9] 0.684 | [10] -0.055

MED12 isoform 2 (UniProt Q93074)
inactive: [1] 0.072 | [2] -0.09 | [4] 0.32 | [5] 0.303 | [7] 0.137 | [8] 0.102 | [9] 0.145

LAMP2 isoform 2 (UniProt P13473)
inactive: [1] 0.24 | [3] -0.026 | [4] 0.021 | [5] 0.027 | [6] 0.078 | [7] 0.024 | [8] -0.192 | [9] 0.043 | [10] -0.017

MDC1 (UniProt Q14676)
inactive: [1] -0.194 | [2] -0.003 | [3] 0.027 | [4] 0.011 | [5] -0.162 | [6] -0.012 | [7] 0.082 | [8] 0.119 | [9] 0.075 | [10] -0.067
